Assay results from PubChem BioAssay (NCI).
Compounds without any hit were thinned out: in the full panel of roughly 79,000, 15% have a hit. Cut-off read from the data, not from the text of the source: active = growth inhibition above about 70%; inactive = the rest. Where a SMILES comes first, the peptide text is derived from it. The star is where a group is joined. Trt = c1ccc(C(c2ccccc2)(c2ccccc2)*)cc1; Benzhydryl = c1ccc(C(c2ccccc2)*)cc1; Cbz = O=C(OCc1ccccc1)*

Experiments:
[1] = NCI Yeast Anticancer Drug Screen. Data for the rad50 strain (AID 155);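 note: 0% = growth of vehicle-only cultures of the same strain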; settings: S. cerevisiae rad50 strain growth inhibition; at 50.0 µM; hits give high values
Summary of the method: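 A DNA repair-deficient yeast mutant serves as the test organism; compound-induced growth inhibition is calculated against vehicle-treated cells.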

[2] = NCI Yeast Anticancer Drug Screen. Data for the mec2-1 strain (AID 157); settings: S. cerevisiae mec2-1 strain, at 50.0 µM, hits give high values
Summary of the method: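 Test agents were screened against the mec2-1 yeast strain, with defined DNA repair or cell cycle alteration. Growth was scored as inhibition against vehicle-only controls.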

[3] = NCI Yeast Anticancer Drug Screen. Data for the sgs1 mgt1 strain (AID 161);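 note: 0% = growth of cultures given vehicle only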; settings: S. cerevisiae sgs1 mgt1 strain, at 50.0 µM, hits give high values
Summary of the method: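 Test agents were incubated with a DNA-repair-mutant yeast strain. Growth was then read and compared against vehicle-treated controls.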

[4] = NCI Yeast Anticancer Drug Screen. Data for the cln2 rad14 strain (AID 165);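 note: 0% = growth equal to vehicle treated cultures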; settings: S. cerevisiae cln2 rad14 strain, at 50.0 µM, hits give high values
Summary of the method: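 Growth of compound-exposed yeast (cln2 rad14 genotype) measured and expressed as inhibition relative to vehicle.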

[5] = NCI Yeast Anticancer Drug Screen. Data for the bub3 strain (AID 167); settings: S. cerevisiae bub3 mutant strain, at 50.0 µM, hits give high values
Summary of the method: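 Inhibition values come from growth of compound-treated mutant yeast normalised to vehicle-treated controls.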

[6] = NCI Yeast Anticancer Drug Screen. Data for the mlh1 rad18 strain (AID 175); settings: S. cerevisiae mlh1 rad18 strain growth inhibition; at 50.0 µM; hits give high values
Summary of the method: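 In this whole-cell yeast screen, a strain with altered DNA damage repair is challenged with compound, and its growth is measured against matched vehicle-treated controls.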

Measured: growth inhibition

COc1c(F)c(F)c(/C(O)=C\c2nc3ccccc3[nH]c2=O)c(F)c1F
inactive: [1] -19.6% | [2] -22.9% | [3] -17.4% | [4] 13.6% | [5] -2.05% | [6] -11.3%

C=CCn1c(SC)nc2c(c1=O)CCCC2
inactive: [1] -34.5% | [2] -13.4% | [3] -5.4% | [4] -14.3% | [5] 7.55% | [6] -10.2%

CC(=O)OCCOCNC(=S)NN
inactive: [1] -7.55% | [2] 7.8% | [3] 11.2% | [4] -16.3% | [5] -3.95% | [6] -4.8%

O=C(CCC1CCCC1)Oc1ccccc1C(=O)O
inactive: [1] -1.9% | [2] -9.65% | [3] 7.1% | [4] -42.7% | [5] 9.5% | [6] 3.4%

CCCCCCC(=O)OCC
inactive: [1] 16.3% | [2] -3.4% | [3] -4.7% | [4] 0.9% | [5] 12.9% | [6] 14.2%

CC(=O)N(c1ccc(NC(=O)c2ccc(N3C(=O)c4ccccc4C3=O)cc2[N+](=O)[O-])cc1)c1cc[n+](C)cc1
inactive: [1] -13.8% | [2] 2.3% | [3] -1% | [4] 9.35% | [5] -5.1% | [6] 3.75%

Cc1ccc2c(c1)C(C)(C)CCC2
inactive: [1] -2.1% | [2] -18.4% | [3] -18.4% | [4] -59.6% | [5] -9.1% | [6] 4.95%

CCOC(=O)CN1C(=O)C(=O)N(c2ccc(OC)c3ccccc23)C1=O
inactive: [1] -46.1% | [2] -17.2% | [3] -54.7% | [4] -40% | [5] -1.3% | [6] -27.6%

COc1ccc(OCCO)cc1
inactive: [1] -10.4% | [2] -17.8% | [3] -6.85% | [4] -27.1% | [5] -22.1% | [6] -0.15%

CC(=O)NC1C(SC(=O)NCCCl)OC(COC(C)=O)C(OC(C)=O)C1OC(C)=O (stereo unspecified)
inactive: [1] -7.75% | [2] -8.6% | [3] -3.2% | [4] -16.8% | [5] -27.3% | [6] -4.3%

COc1ccc(NS(=O)(=O)c2ccc(NC(=O)NCCCl)cc2)nn1
inactive: [1] 13% | [2] -0.2% | [3] -9.85% | [4] 8.95% | [5] 2.55% | [6] 5.85%

O=C(c1ccccc1)C(O)(c1ccccc1)C(c1ccccc1)c1ccccc1 (stereo unspecified)
inactive: [1] 5.8% | [2] 18.6% | [3] 16.9% | [4] 13% | [5] 6.75% | [6] 8.05%

CCOC(=O)C1=C(C(C)=O)C(c2ccccc2[N+](=O)[O-])C(C(C)=O)=C(C(=O)OCC)N1
inactive: [1] -7.35% | [2] 10.4% | [3] -9.2% | [4] -6.85% | [5] -9% | [6] 9.25%

N#CC(=O)Nc1ccc(Cl)c(Cl)c1
inactive: [1] -18.6% | [2] -11.2% | [3] -14.6% | [4] -76.6% | [5] -2.15% | [6] 0.4%

Clc1cc(Cc2cc(Cl)c(Cl)c3c2OCOC3)c2c(c1Cl)COCO2
inactive: [1] -47.6% | [2] -24.9% | [3] -5% | [4] -22.4% | [5] -10.6% | [6] -18.3%

Cc1cccc(C(=O)O)c1[N+](=O)[O-]
inactive: [1] 10.4% | [2] 1.05% | [3] -8.25% | [4] -8.35% | [5] -14% | [6] 7.1%

CCOc1ncc(C(O)c2ccco2)c(OCC)n1 (stereo unspecified)
inactive: [1] -0.85% | [2] 5.85% | [3] 5.7% | [4] -47.8% | [5] 3.15% | [6] -8%

CC(=O)OCCc1ccc2c(c1)OCO2
inactive: [1] -0.1% | [2] -11.8% | [3] 6.05% | [4] -30.9% | [5] -16.9% | [6] -6.15%

COC(=O)C(Cc1ccccc1)NC(=O)C(Cc1ccccc1)NC(=O)CNC(=O)C(CSC(c1ccccc1)c1ccccc1)NC(=O)C(CSC(c1ccccc1)(c1ccccc1)c1ccccc1)NC(=O)OCc1ccccc1 (stereo unspecified) (Cbz-C(Trt)C(Benzhydryl)GFF-OMe; configuration not given here)
inactive: [1] -5.55% | [2] 25.4% | [3] 19% | [4] -14.9% | [5] -9.8% | [6] 28.1%

C/C=C(\c1ccccc1)N1CCOCC1
inactive: [1] 17.9% | [2] -9.15% | [3] -8.6% | [4] -37.5% | [5] 7.1% | [6] 5.25%

O=S(=O)(NO)c1ccc(Cl)cc1
inactive: [1] 12.5% | [2] 7.8% | [3] 8.35% | [4] 23.8% | [5] 6.7% | [6] 3.2%

O=C([O-])c1ccc2c(c1)-c1nc-2nc2[n-]c(nc3nc(nc4[n-]c(n1)c1ccc(C(=O)[O-])cc41)-c1cc(C(=O)[O-])ccc1-3)c1ccc(C(=O)[O-])cc21.[Fe+2]
inactive: [1] -1.2% | [2] -0.5% | [3] -13.6% | [4] 3.65% | [5] 7.5% | [6] -1.75%

O=c1c2n(c(=O)c3n1CCC=3)CCC=2
inactive: [1] -2.5% | [2] -13.5% | [3] -0.6% | [4] -25.1% | [5] -6.85% | [6] 9.35%

NC(=O)N/N=C1\CC2CC1C1CCCC21 (stereo unspecified)
inactive: [1] 8.05% | [2] 5.35% | [3] -1.75% | [4] -0.5% | [5] -8.9% | [6] 15.3%

O=C(NN1C(=O)C(Cl)C1c1ccccc1O)c1ccccc1O (stereo unspecified)
inactive: [1] -5.85% | [2] -26.5% | [3] -15.6% | [4] -15.1% | [5] -16.6% | [6] -29.4%

Oc1c(CN2CCN(c3ccccc3)CC2)cc(Br)c2cccnc12
inactive: [1] 34% | [2] 19.9% | [3] 41.4% | [4] -0.3% | [5] 9.4% | [6] 39.6%

O=S(=O)(Oc1cccc2ccccc12)c1ccc(Br)cc1
inactive: [1] 3.15% | [2] -13.4% | [3] 10.2% | [4] -9.75% | [5] 30.7% | [6] -10.3%

CCOC(=O)c1cn(C)c2c1C(=O)C(C(=O)OCC)CCN2C(=O)OCC (stereo unspecified)
inactive: [1] -1.5% | [2] 9.15% | [3] -11.8% | [4] 8.95% | [5] 1% | [6] -19.6%

CCOc1cc(F)cc([N+](=O)[O-])c1
inactive: [1] -11.6% | [2] 5.3% | [3] -20.9% | [4] -14.9% | [5] 19.1% | [6] 5.7%

Cc1ccc(Cl)cc1N=C=S
inactive: [1] -22% | [2] -18.8% | [3] 6% | [4] -4.6% | [5] -38.4% | [6] -11.2%

Oc1c2c(c3cccc4cccc1c43)=Nc1ccccc1S2
inactive: [1] 0.25% | [2] 3.2% | [3] 6.4% | [4] -23.6% | [5] 3.3% | [6] 7.1%

C/C(=N/NC(=O)CC#N)c1ccccc1
inactive: [1] 25.2% | [2] -0.5% | [3] 16.7% | [4] -20.6% | [5] 27.7% | [6] 0.4%

O=C(COc1ccc(Cl)cc1C(=O)O)NCc1cccc2ccccc12
inactive: [1] -0.2% | [2] 36% | [3] 41.8% | [4] 0.9% | [5] 46% | [6] 31.6%

CC(C)=CCS(=O)c1ccccc1NC1=CC(=O)CC(C)(C)C1 (stereo unspecified)
inactive: [1] -16.2% | [2] -26.1% | [3] -37.6% | [4] -7.55% | [5] -5.8% | [6] -3.55%

CCOC(=O)C(Cc1cccc2ccccc12)(NC(C)=O)C(=O)OCC
inactive: [1] -7.5% | [2] -4.55% | [3] -5.95% | [4] -31.9% | [5] 16.5% | [6] -14.8%

Cc1ncc([N+](=O)[O-])n1CC[N+](C)([O-])CCCCn1ccnc1[N+](=O)[O-] (stereo unspecified)
inactive: [1] 16.9% | [2] -20.6% | [3] 20.6% | [4] -41.5% | [5] -3.95% | [6] -9%
